Compound activity as filed in PubChem.
CYP2C19 activ = human CYP2C19 activators, primary screen, biochemical, luminescence; recombinant CYP2C19, luciferin-H EGE luminescence; stronger effect = higher value; 0 = fully inhibited enzyme, 1 = untreated enzyme; 96,000 tested, under 10 active; activation factor at 5 µM; Cytochrome P450 2C19 (Homo sapiens), P33261;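 active = activation factor of at least 2 at 5 µM in the primary screen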;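 also: 0 = wells with 2.5 mM tranylcypromine and 1 = vehicle-only wells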
CYP2C9 inhib = blockers of cytochrome P450 2C9 activity – biochemical, luminescence, ADME assay, primary screen; P11712; CYP2C9 Supersomes, luciferin-H conversion; inhibition, % at 5 µM; actives 20% (n = 96,000); AID 777, 2007;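 active = blocking of liver enzyme CYP2C9 beyond about 50% at 5 µM, limit read from the data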
Target sequence (P11712 whole entry, looked up): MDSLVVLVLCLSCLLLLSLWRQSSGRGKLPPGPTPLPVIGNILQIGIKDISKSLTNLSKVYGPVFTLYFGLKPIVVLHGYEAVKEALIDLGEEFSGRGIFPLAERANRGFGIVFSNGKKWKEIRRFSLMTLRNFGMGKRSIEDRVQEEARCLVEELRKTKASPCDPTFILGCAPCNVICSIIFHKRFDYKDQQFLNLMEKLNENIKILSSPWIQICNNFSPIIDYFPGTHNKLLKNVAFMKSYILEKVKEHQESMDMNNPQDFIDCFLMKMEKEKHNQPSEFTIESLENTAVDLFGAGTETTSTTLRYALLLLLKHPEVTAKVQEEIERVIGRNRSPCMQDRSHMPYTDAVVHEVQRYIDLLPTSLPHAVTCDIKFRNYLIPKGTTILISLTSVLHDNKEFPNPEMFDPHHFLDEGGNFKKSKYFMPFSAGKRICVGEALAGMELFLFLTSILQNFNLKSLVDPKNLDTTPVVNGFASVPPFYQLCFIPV
CYP2C9 act = human CYP2C9 activators, primary screen, biochemical, luminescence | recombinant CYP2C9, luciferin-H conversion; stronger effect = higher value; factor 1 = untreated enzyme, 0 = blocked | actives 1.4% (n = 96,000) | Cytochrome P450 2C9 (Homo sapiens), P11712 | activation factor at 5 µM;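 active = activation factor of 2 or more for CYP2C9 at a 5 µM dose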;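 also: 0 = sulfaphenazole-blocked wells and 1 = vehicle-only wells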
CYP2C19 inhib = blockers of cytochrome P450 2C19 activity – biochemical, luminescence, ADME assay, primary screen; P33261; CYP2C19 Supersomes, luciferin-H EGE luminescence, 30 min; inhibition, % at 5 µM; actives 21% (n = 96,000); AID 778, 2007;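 active = CYP2C19 inhibition above a set limit at 5 µM in the primary screen, cut at about 50% in these data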;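 also: plate controls were negative control wells for no effect and 2.5 mM tranylcypromine positive control for full effect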
* = called active by the depositor. An excerpt weighted towards active compounds, which were near 31% of everything screened.

SMILES	CYP2C19 activ	CYP2C9 inhib	CYP2C9 act	CYP2C19 inhib
CCOc1ccc(NC(=O)Cn2nnc(-c3ccccc3NC(=O)c3cccs3)n2)cc1	0.8	50.5*	0.5	19.0
CCCC1C(C(=O)OCC)=C(C)NC(C)=C1C(=O)OCC	0.1	67.8*	0.3	93.8*
Cc1ccc(Cn2ccc(=O)c(Cc3c(Cl)cccc3Cl)c2C)cc1	0.6	29.6	0.7	38.7
CCOC(=O)CSc1nc(CC)nc2ccccc12	0.6	16.7	0.8	45.0
COc1ccc(CNC(=O)Cn2c(=O)oc3ccccc32)cc1OC	0.8	-9.3	1.1	19.4
NC(=O)CSc1nc2sc3c(c2c2ncnn12)CCCC3	0.8	18.5	0.8	16.4
Cc1ccc(-c2csc(N(C)C(=O)c3c(C)nn(-c4ccccc4)c3Cl)n2)cc1	0.6	73.8*	0.3	44.4
CCOC(=O)c1c(NC(=O)c2ccn(CC)n2)sc2c1CCCC2	0.5	68.1*	0.3	54.6*
CC1CCCN(S(=O)(=O)c2ccc(S(=O)(=O)NC(C)c3cccs3)cc2)C1 (stereo not drawn)	0	74.5*	0.3	100.0*
CN1C(=O)OC2(C)CCc3ccccc3C12C (stereo not drawn)	0.8	11.8	0.9	21.5
O=c1[nH]c2ccc(Cl)cc2c(-c2ccccc2)c1SC(=S)N1CCCCC1	1.1	52.4*	0.5	-8.3
CC(CP(=O)(O)O)NC(=O)Cc1ccccc1 (stereo not drawn)	1.1	-22.5	1.2	-10.0
O=C1C(Oc2ccccc2)C(c2cccs2)N1Cc1ccc2c(c1)OCO2 (stereo not drawn)	0.7	-21.4	1.2	25.9
COc1ccccc1NC(=O)COc1cc(C)nc(C(C)C)n1	1	4.6	1	4.2
CCOc1ccc2cc(/C=C/C(=O)c3ccco3)c(Cl)nc2c1	0.8	25.1	0.7	18.1
CCN1C(=O)CC(C(=O)Nc2ccc(F)cc2)SC1=Nc1cccc(OC)c1 (stereo not drawn)	0.4	83.6*	0.2	62.2*
O=C(O)C1CCCN1S(=O)(=O)c1ccc(Br)s1 (stereo not drawn) (tested in a mixture with another compound)	0.4	-13.2	1.1	59.0*
Cc1ccc(-c2noc(CSc3nnc(Cc4ccccc4)n3-c3cccc(C)c3)n2)cc1	0.2	45.3	0.5	82.4*
O=S(=O)(Nc1nc2ccccc2nc1NCc1ccco1)c1cccs1	1.1	78.2*	0.2	-7.0
Clc1cccc(-c2nc(-c3ccccn3)no2)c1	0.5	32.9	0.7	51.4*
CN1CCN(c2ccccc2NC(=O)c2ccc(-c3ccccc3)cc2)CC1	0.1	70.5*	0.3	94.5*
Cc1ccccc1NC(=O)Cc1cn(C)c2ccccc12	0.6	-195.8	3*	44.7
O=C(CCS(=O)(=O)c1ccc(Br)s1)NCc1ccccc1	0.4	33.6	0.7	60.0*
CC1(C)Cc2cccc(OCC(=O)Nc3cccnc3)c2O1	0.7	19.4	0.8	27.8
COC(=O)C1=C(C)N=C2SC(C#N)=C(N)N2C1c1ccc(OCc2ccccc2)cc1 (stereo not drawn)	0.7	69.4*	0.3	32.5
SMILES	CYP2C19 activ	CYP2C9 inhib	CYP2C9 act	CYP2C19 inhib
CC12CCC(C(=O)O)(c3nc(C#N)c(C#N)nc31)C2(C)C (stereo not drawn)	1.1	-6.7	1.1	-13.1
COCCCNC(=O)Cn1nnc(-c2ccc(NC(=O)c3ccccc3OC)cc2)n1	1	29.5	0.7	4.2
O=C(CN1CCN(S(=O)(=O)c2ccccc2)CC1)Nc1ccc(Cl)c(Cl)c1	0.2	17.8	0.8	77.1*
CCOc1cc(S(=O)(=O)NCc2ccc(OC)cc2)c(OCC)cc1-n1cnnn1	0.7	85.4*	0.1	31.0
CCN1C(=O)c2cccc3c(NC(=O)c4ccc(S(=O)(=O)N(C)C)cc4)ccc1c23	0.9	36.5	0.6	12.6
CCOC(=O)c1cc(C(=O)c2cc(F)ccc2O)coc1=N	0.6	12.9	0.9	38.4
CC(=O)COc1cc(C)cc2oc(=O)c(C)c(C)c12	0.8	34.2	0.7	17.4
CC(C)CCn1cnc2c(cnn2-c2ccc(Cl)cc2)c1=O	0.7	70.9*	0.3	31.6
C=CCOC(=O)C1=C(C)NC(=O)NC1c1ccc(Cl)cc1 (stereo not drawn)	0	66.1*	0.3	100.4*
Cc1ccc2c(c1)N(CCC(=O)NCC1COc3ccccc3O1)C(=O)CO2 (stereo not drawn)	0.2	35.4	0.6	75.7*
NC(=O)c1ccccc1NC(=O)CCCN1C(=O)CCC1=O	1	7.1	0.9	-2.7
Cn1nnnc1SCc1cccc(CSc2nnnn2C)n1	0	-2.0	1	97.6*
Cc1cccc(OCC(=O)Nc2nc3ccc([N+](=O)[O-])cc3s2)c1	0.3	91.0*	0.1	69.8*
Cc1cccc(C)c1NC(=O)C(NC=O)c1ccc(N(C)C)cc1 (stereo not drawn)	0.4	60.0*	0.4	63.8*
Cc1nn(CCOc2ccccc2)c(=O)n1-c1c(F)cccc1F	0.1	-52.6	1.5	85.3*
O=C1CSC(=Nc2ccccc2)N1	1	1.9	1	0.6
O=C(c1ccccc1)C(CCC(CN1CCOCC1)C(=O)c1ccccc1)CN1CCOCC1 (stereo not drawn)	0.3	32.2	0.7	69.2*
Cc1ccc(-c2csc(NC(=O)CSc3ncn(-c4ccccc4)n3)n2)cc1	0.4	66.6*	0.3	63.5*
O=C(Nc1nccs1)c1cccc(NC(=O)C2CC2)c1	0.8	29.9	0.7	18.5
COc1cc(C)c(C)cc1S(=O)(=O)N1CCN(Cc2ccccc2)CC1	0.1	62.6*	0.4	88.8*
Cc1ccc(CNC(=O)C2CCN(S(=O)(=O)c3c(C)noc3C)CC2)cc1	1.1	-14.1	1.1	-7.7
COC(=O)c1cccc(NC(=O)C(C)N2C(=O)c3ccccc3C2=O)c1 (stereo not drawn)	0.5	98.5*	0	48.4
Cc1ccc(NC(=O)CN2CCCN(S(=O)(=O)c3ccc(Br)s3)CC2)cc1	0.1	30.9	0.7	91.4*
Cc1cccc(NC(=O)CS(=O)(=O)c2c[nH]c3ccccc23)c1C	0.5	-39.2	1.4	46.5
CC(CN1CCOCC1)OC(=O)c1cccc(Br)c1 (stereo not drawn)	0.4	-0.7	1	60.0*
O=C(N1CCCCC1)C12CC3CC(C1)CC(C(=O)N1CCCCC1)(C3)C2	0.3	64.2*	0.4	66.2*
CC(C)(C)NC(=O)C(c1ccncc1)N(Cc1cccs1)C(=O)Cn1nnc(-c2cccs2)n1 (stereo not drawn)	0.1	91.8*	0.1	92.0*
O=C(c1ccco1)N1CCN(C(c2ccccc2F)c2nnnn2Cc2cccs2)CC1 (stereo not drawn)	0.9	14.0	0.9	8.4
Cc1onc(-c2ccccc2)c1C(=O)Nc1nc(-c2ccccc2)cs1	0.3	71.7*	0.3	70.4*
COc1ccc(N(CC(=O)Nc2cc(C(=O)O)ccc2C)S(=O)(=O)c2c(C)noc2C)cc1	0.9	-3.8	1	13.7
